# Key:
# Assay in all cases: CellTox Green cytotoxicity fluorescence relative to DMSO vehicle (fold of vehicle RFU); higher = more cell death (loss of membrane integrity), active = 2 or more
# CMK = system: CMK
# Procedure, shortened: (§1)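 Cytotoxicity, a measure of lost membrane integrity, is reported as fluorescence expressed as fold of the DMSO vehicle. For this, MV4-11, CMK and Kasumi-1 cells (4.0 × 10^4 per well) were seeded with CellTox Green reagent in 96-well black optical-bottom plates. Individual compounds from the Selleckchem apoptosis library, diluted in DMSO, were tested at final 0.01, 0.1 and 1 µM against a 0.1% DMSO vehicle. Fluorescence was read at Ex 485 nm and Em 520 nm after 24, 48 and 72 h at 37 °C, 5% CO2.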
# Kasumi-1 = system: Kasumi-1
# Procedure, shortened: as §1
# MV4-11 = system: MV4-11
# Procedure, shortened: as §1
SMILES,"CellTox Green cytotoxicity fluorescence (CMK; 0.01 µM, 24 h)","CellTox Green cytotoxicity fluorescence (CMK; 0.01 µM, 48 h)","CellTox Green cytotoxicity fluorescence (CMK; 0.01 µM, 72 h)","CellTox Green cytotoxicity fluorescence (CMK; 0.1 µM, 24 h)","CellTox Green cytotoxicity fluorescence (CMK; 0.1 µM, 48 h)","CellTox Green cytotoxicity fluorescence (CMK; 0.1 µM, 72 h)","CellTox Green cytotoxicity fluorescence (CMK; 1 µM, 24 h)","CellTox Green cytotoxicity fluorescence (CMK; 1 µM, 48 h)","CellTox Green cytotoxicity fluorescence (CMK; 1 µM, 72 h)","CellTox Green cytotoxicity fluorescence (Kasumi-1; 0.01 µM, 24 h)","CellTox Green cytotoxicity fluorescence (Kasumi-1; 0.01 µM, 48 h)","CellTox Green cytotoxicity fluorescence (Kasumi-1; 0.01 µM, 72 h)","CellTox Green cytotoxicity fluorescence (Kasumi-1; 1 µM, 24 h)","CellTox Green cytotoxicity fluorescence (Kasumi-1; 1 µM, 48 h)","CellTox Green cytotoxicity fluorescence (Kasumi-1; 1 µM, 72 h)","CellTox Green cytotoxicity fluorescence (MV4-11; 0.01 µM, 24 h)","CellTox Green cytotoxicity fluorescence (MV4-11; 0.01 µM, 48 h)","CellTox Green cytotoxicity fluorescence (MV4-11; 0.01 µM, 72 h)","CellTox Green cytotoxicity fluorescence (MV4-11; 0.1 µM, 24 h)","CellTox Green cytotoxicity fluorescence (MV4-11; 0.1 µM, 48 h)","CellTox Green cytotoxicity fluorescence (MV4-11; 0.1 µM, 72 h)","CellTox Green cytotoxicity fluorescence (MV4-11; 1 µM, 24 h)","CellTox Green cytotoxicity fluorescence (MV4-11; 1 µM, 48 h)","CellTox Green cytotoxicity fluorescence (MV4-11; 1 µM, 72 h)","CellTox Green cytotoxicity fluorescence (Kasumi-1; 0.1 µM, 24 h)","CellTox Green cytotoxicity fluorescence (Kasumi-1; 0.1 µM, 48 h)","CellTox Green cytotoxicity fluorescence (Kasumi-1; 0.1 µM, 72 h)"
Cc1c(C(=O)Nc2ccc(Oc3ccnc4[nH]cc(-c5ccccc5)c34)c(F)c2)c(=O)n(-c2ccc(F)cc2)n1C,1.01 (inactive),1.02 (inactive),1.1 (inactive),0.997 (inactive),1.02 (inactive),1.01 (inactive),0.945 (inactive),0.956 (inactive),1.02 (inactive),1.01 (inactive),1.02 (inactive),0.998 (inactive),0.84 (inactive),0.814 (inactive),0.805 (inactive),1.01 (inactive),1.03 (inactive),1.06 (inactive),1.05 (inactive),1.23 (inactive),1.41 (inactive),1.03 (inactive),1.24 (inactive),1.49 (inactive),,,
CC(C)c1ccccc1Cc1cc(C(=O)Nc2ccc(S(=O)(=O)c3ccccc3C(C)(C)C)cc2)c(O)c(O)c1O,0.947 (inactive),0.942 (inactive),0.932 (inactive),0.932 (inactive),0.922 (inactive),0.947 (inactive),0.924 (inactive),1.51 (inactive),1.6 (inactive),0.977 (inactive),0.911 (inactive),0.915 (inactive),0.94 (inactive),0.909 (inactive),0.919 (inactive),0.952 (inactive),0.952 (inactive),0.957 (inactive),0.956 (inactive),0.944 (inactive),0.945 (inactive),0.933 (inactive),1.16 (inactive),1.84 (inactive),0.951 (inactive),0.94 (inactive),0.932 (inactive)
CN1CCN(Cc2ccc(Nc3ncc(Cl)c(Nc4ccccc4S(=O)(=O)N(C)C)n3)cc2)CC1,0.958 (inactive),0.972 (inactive),0.913 (inactive),1.07 (inactive),1.56 (inactive),1.32 (inactive),2.06 (active),2.42 (active),1.62 (inactive),0.957 (inactive),0.97 (inactive),0.961 (inactive),1.47 (inactive),1.66 (inactive),1.72 (inactive),0.95 (inactive),0.961 (inactive),0.975 (inactive),1.14 (inactive),1.93 (inactive),2.27 (active),1.42 (inactive),2.4 (active),2.55 (active),0.997 (inactive),1.34 (inactive),1.49 (inactive)
CCOC(=O)C1=C(N)Oc2ccc(Br)cc2C1C(C#N)C(=O)OCC (configuration not stated),0.931 (inactive),0.915 (inactive),0.892 (inactive),0.944 (inactive),0.948 (inactive),0.975 (inactive),0.954 (inactive),0.967 (inactive),0.968 (inactive),0.946 (inactive),0.93 (inactive),0.927 (inactive),1.01 (inactive),1.05 (inactive),1.06 (inactive),0.97 (inactive),0.991 (inactive),1.01 (inactive),0.944 (inactive),0.944 (inactive),0.948 (inactive),0.96 (inactive),0.957 (inactive),0.957 (inactive),0.923 (inactive),0.902 (inactive),0.875 (inactive)
Fc1ccc(CNc2ncnc3ccc(F)cc23)cc1 [Spautin-1],0.96 (inactive),1.08 (inactive),1.16 (inactive),0.971 (inactive),0.943 (inactive),0.916 (inactive),0.983 (inactive),0.967 (inactive),0.917 (inactive),1.03 (inactive),1.04 (inactive),0.987 (inactive),1.04 (inactive),1.01 (inactive),1.01 (inactive),0.982 (inactive),0.965 (inactive),0.962 (inactive),0.962 (inactive),0.942 (inactive),0.936 (inactive),1.03 (inactive),1.02 (inactive),1.02 (inactive),1 (inactive),1 (inactive),0.997 (inactive)
CC(C)[C@H](CO)Nc1nc(Nc2cccc(Cl)c2)c2ncn(C(C)C)c2n1 [Purvalanol A],0.988 (inactive),1 (inactive),1 (inactive),0.992 (inactive),1 (inactive),0.965 (inactive),0.987 (inactive),1.02 (inactive),1.02 (inactive),0.997 (inactive),0.989 (inactive),0.974 (inactive),0.928 (inactive),0.948 (inactive),0.923 (inactive),1.01 (inactive),1.02 (inactive),1.03 (inactive),1.03 (inactive),1.04 (inactive),1.04 (inactive),1 (inactive),1.06 (inactive),1.07 (inactive),0.983 (inactive),0.965 (inactive),0.974 (inactive)
CNC(=O)c1ccccc1Nc1cc(Nc2ccc(N3CCOCC3)cc2OC)ncc1C(F)(F)F,0.924 (inactive),0.935 (inactive),0.912 (inactive),0.928 (inactive),0.933 (inactive),0.917 (inactive),0.946 (inactive),1.02 (inactive),0.957 (inactive),0.924 (inactive),0.952 (inactive),0.976 (inactive),0.928 (inactive),1.03 (inactive),1.08 (inactive),0.941 (inactive),0.941 (inactive),0.949 (inactive),0.936 (inactive),0.967 (inactive),0.972 (inactive),0.979 (inactive),1.18 (inactive),1.39 (inactive),0.976 (inactive),0.988 (inactive),0.96 (inactive)
CC[C@H](NC(=O)[C@H](C)NC)C(=O)N1C[C@@H](O)C[C@H]1Cc1c(-c2[nH]c3cc(F)ccc3c2C[C@@H]2C[C@H](O)CN2C(=O)[C@H](CC)NC(=O)[C@H](C)NC)[nH]c2cc(F)ccc12 [Birinapant],0.985 (inactive),0.974 (inactive),0.988 (inactive),0.998 (inactive),0.996 (inactive),1 (inactive),0.983 (inactive),1.03 (inactive),0.952 (inactive),0.993 (inactive),1.03 (inactive),1.05 (inactive),1.04 (inactive),1.26 (inactive),1.5 (inactive),0.987 (inactive),0.989 (inactive),1 (inactive),0.988 (inactive),1.04 (inactive),1.08 (inactive),1.03 (inactive),1.2 (inactive),1.32 (inactive),1.02 (inactive),1.1 (inactive),1.2 (inactive)
COc1nc(OCc2cccc(-c3ccccc3)c2C)ccc1CNCCNC(C)=O [PD-1/PD-L1 inhibitor 2],1.01 (inactive),0.96 (inactive),0.968 (inactive),0.99 (inactive),0.951 (inactive),0.928 (inactive),0.99 (inactive),0.983 (inactive),0.956 (inactive),1 (inactive),0.98 (inactive),0.994 (inactive),0.978 (inactive),1 (inactive),0.999 (inactive),1.02 (inactive),0.96 (inactive),1 (inactive),0.984 (inactive),0.959 (inactive),0.944 (inactive),0.985 (inactive),1 (inactive),1.01 (inactive),0.997 (inactive),1.02 (inactive),1.01 (inactive)
Cc1nc(Nc2ncc(C(=O)Nc3c(C)cccc3Cl)s2)cc(N2CCN(CCO)CC2)n1 [Dasatinib Monohydrate],1.01 (inactive),1.02 (inactive),1.07 (inactive),1.02 (inactive),1.04 (inactive),0.987 (inactive),1 (inactive),1.05 (inactive),1.09 (inactive),1.03 (inactive),1.09 (inactive),1.13 (inactive),0.928 (inactive),1.13 (inactive),1.24 (inactive),1 (inactive),0.989 (inactive),0.978 (inactive),0.993 (inactive),0.983 (inactive),0.97 (inactive),1.02 (inactive),1.01 (inactive),1.01 (inactive),1.02 (inactive),1.15 (inactive),1.23 (inactive)
COC(=O)[C@H](CCSC)NC(=O)c1ccc(NC[C@@H](N)CS)cc1-c1ccccc1,0.934 (inactive),0.924 (inactive),0.941 (inactive),0.896 (inactive),0.897 (inactive),0.941 (inactive),0.938 (inactive),0.978 (inactive),1.04 (inactive),0.974 (inactive),0.922 (inactive),0.926 (inactive),0.941 (inactive),0.973 (inactive),0.997 (inactive),0.942 (inactive),0.936 (inactive),0.953 (inactive),0.947 (inactive),0.943 (inactive),0.932 (inactive),0.927 (inactive),0.931 (inactive),0.944 (inactive),0.932 (inactive),0.927 (inactive),0.924 (inactive)
CN[C@@H](C)C(=O)N[C@H](C(=O)N1CCC[C@H]1c1nc(C(=O)c2ccc(F)cc2)cs1)C1CCCCC1,0.96 (inactive),0.958 (inactive),0.993 (inactive),0.965 (inactive),0.981 (inactive),1.03 (inactive),0.964 (inactive),0.991 (inactive),0.981 (inactive),0.997 (inactive),0.955 (inactive),0.955 (inactive),1.03 (inactive),1.1 (inactive),1.17 (inactive),0.99 (inactive),0.973 (inactive),0.977 (inactive),0.975 (inactive),0.99 (inactive),1 (inactive),0.969 (inactive),1.02 (inactive),1.03 (inactive),0.998 (inactive),1.02 (inactive),1.04 (inactive)
C=CC(=O)N1CCN(C(=O)CNc2cc(I)c(Cl)cc2O)CC1 [K-Ras(G12C) inhibitor 12],1.01 (inactive),0.986 (inactive),0.963 (inactive),0.999 (inactive),0.997 (inactive),0.992 (inactive),0.992 (inactive),1 (inactive),1.02 (inactive),0.989 (inactive),1.01 (inactive),1 (inactive),0.995 (inactive),0.964 (inactive),0.958 (inactive),0.959 (inactive),0.976 (inactive),0.971 (inactive),0.991 (inactive),0.991 (inactive),1.01 (inactive),0.993 (inactive),0.996 (inactive),1.03 (inactive),1.01 (inactive),0.982 (inactive),0.979 (inactive)
CN(C)CCCCC(=O)Nc1ccc(NC(=S)NC(=O)c2ccc(C(C)(C)C)cc2)cc1 [Tenovin-6],0.978 (inactive),0.97 (inactive),0.94 (inactive),1 (inactive),0.991 (inactive),0.973 (inactive),1.01 (inactive),1.03 (inactive),0.875 (inactive),0.99 (inactive),0.965 (inactive),0.966 (inactive),0.958 (inactive),1 (inactive),1.01 (inactive),1 (inactive),0.993 (inactive),0.989 (inactive),0.986 (inactive),0.964 (inactive),0.952 (inactive),1.02 (inactive),1.02 (inactive),1.05 (inactive),0.947 (inactive),0.912 (inactive),0.879 (inactive)
CC1(C)CC[C@]2(NC(=O)C(C)(F)F)CC[C@]3(C)[C@H](C(=O)C=C4[C@@]5(C)C=C(C#N)C(=O)C(C)(C)[C@@H]5CC[C@]43C)[C@@H]2C1 [Omaveloxolone],0.972 (inactive),0.97 (inactive),1 (inactive),0.98 (inactive),0.952 (inactive),0.762 (inactive),2.13 (active),2.33 (active),1.56 (inactive),0.94 (inactive),0.95 (inactive),0.898 (inactive),1.11 (inactive),1.34 (inactive),1.34 (inactive),0.94 (inactive),0.94 (inactive),0.966 (inactive),0.943 (inactive),0.997 (inactive),1.1 (inactive),1.23 (inactive),2.12 (active),2.24 (active),0.971 (inactive),1 (inactive),0.946 (inactive)

# Source: the supplement of paper PMC7595190
